{"source": "PubChem BioAssay AID504329", "about": "(Southern Research Specialized Biocontainment Screening …, 2011)", "note": "The whole screen tested about 340,000 compounds, of which about 1,000 (0.29%) were called active. No stated cut-off is given here; in the data, inconclusive means inhibition above about 27% without an active follow-up result; inactive means below that. Not all results are given here. Potency and affinity values are given separately."}
{"assay": "H1N1 influenza NS1A inhibitors, functional cell based assay (AID 504329)", "conditions": "percent inhibition, at 12.5 µM, stronger effect = higher value"}
{"smiles": "COc1cccc2cc(CC(=O)c3ccccc3)c(=O)oc12", "inhibition": "-8.03% (inactive)"}
{"smiles": "COc1ccc(-c2oc(=O)c3cc(OC)c(OC)cc3c2C#CCCCO)cc1", "inhibition": "6.01% (inactive)"}
{"smiles": "COc1ccc(CCNC(=O)CCCCCN2C(=O)c3ccccc3C2=O)cc1OC", "inhibition": "-8.38% (inactive)"}
{"smiles": "Cc1cc(OCC(=O)NCc2ccncc2)c2c3c(c(=O)oc2c1)CCCC3", "inhibition": "-0.56% (inactive)"}
{"smiles": "NC(=O)C1CCCc2c1n(Cc1ccccc1)c1ccccc21", "note": "(stereo not given)", "inhibition": "1.35% (inactive)"}
{"smiles": "CN(c1ccc(OCC(=O)OCC(=O)Nc2ccc(OC(F)F)cc2)cc1)S(=O)(=O)c1cccs1", "inhibition": "-3.07% (inactive)"}
{"smiles": "Cn1c(C(=O)NCCCN2CCN(c3ccccc3F)CC2)cc2c(=O)n(C)c3ccccc3c21", "inhibition": "2.56% (inactive)"}
{"smiles": "C/C(=N\\Nc1ncc(Cl)cc1Cl)c1ccc(C#N)cc1", "inhibition": "-7.31% (inactive)"}
{"smiles": "C/C(=N/NC(=O)c1ccccn1)c1ccncc1", "inhibition": "19.9% (inactive)"}
{"smiles": "C/C(=N\\Nc1ccc(Cl)cc1)c1ccccn1", "inhibition": "-19.3% (inactive)"}
{"smiles": "O=C(N/N=C(\\c1ccccc1)c1ccccn1)c1ccccc1Cl", "inhibition": "7.83% (inactive)"}
{"smiles": "Cc1sc2ncnc(Nc3ccccc3)c2c1C", "inhibition": "1.18% (inactive)"}
{"smiles": "C/C(=N/NC(=O)c1ccccn1)c1c[nH]c2ccccc12", "inhibition": "9.32% (inactive)"}
{"smiles": "Cc1sc2ncnc(N/N=C/c3ccccc3O)c2c1C", "inhibition": "12.5% (inactive)"}
{"smiles": "C/C(=N/NC(=O)c1ccncc1)c1c[nH]c2ccccc12", "inhibition": "3.5% (inactive)"}
{"smiles": "Nc1cc(N)nc(SCC(=O)NCc2ccco2)n1", "inhibition": "0.81% (inactive)"}
{"smiles": "CN(C(=O)Oc1ccc([N+](=O)[O-])cc1)c1ccccc1", "inhibition": "5.58% (inactive)"}
{"smiles": "COCCn1c(=O)[nH]c2cc(C(=O)N3CCN(c4cccc(C(F)(F)F)c4)CC3)ccc2c1=O", "inhibition": "4.36% (inactive)"}
{"smiles": "O=C1NC2NC(=O)N(C(Cc3ccccc3)C(=O)O)C2N1", "note": "(stereo not given)", "inhibition": "7.19% (inactive)"}
{"smiles": "COc1ccc(C(=O)COC(=O)c2ccccn2)cc1OC", "inhibition": "2.06% (inactive)"}
{"smiles": "O=C(COC(=O)c1ccccn1)c1ccc(Br)cc1", "inhibition": "13.3% (inactive)"}
{"smiles": "Clc1ccccc1N=Nc1ccccn1", "inhibition": "2.66% (inactive)"}
{"smiles": "C/C(=N\\Nc1ccc(Cl)c(C(=O)O)c1)c1ccccn1", "inhibition": "-11.6% (inactive)"}
{"smiles": "O=C1CC(=C(c2ccccc2)c2ccccc2)C(=O)N1CCCCN1CCN(c2ccccc2)CC1", "inhibition": "0.53% (inactive)"}
{"smiles": "COc1cc(/C=C/C(=O)Nc2cccc(S(=O)(=O)N3CCOCC3)c2)ccc1OCC#N", "inhibition": "-0.73% (inactive)"}
{"smiles": "CN(C(=O)CN1C(=O)c2cc(Cl)c(Cl)cc2C1=O)C1CCS(=O)(=O)C1", "note": "(stereo not given)", "inhibition": "-4.84% (inactive)"}
{"smiles": "Cn1nc([N+](=O)[O-])c(C(C#N)c2ccccn2)c(Cl)c1=O", "note": "(stereo not given)", "inhibition": "7.2% (inactive)"}
{"smiles": "Cn1nc([N+](=O)[O-])c(C(C#N)c2nc3ccccc3n2C)c(Cl)c1=O", "note": "(stereo not given)", "inhibition": "3.66% (inactive)"}
{"smiles": "CCCn1nc([N+](=O)[O-])c(C(C#N)c2nc3ccccc3o2)c(Cl)c1=O", "note": "(stereo not given)", "inhibition": "17.6% (inactive)"}
{"smiles": "CCn1nc([N+](=O)[O-])c(C(C#N)c2nc3ccccc3n2C)c(Cl)c1=O", "note": "(stereo not given)", "inhibition": "0.82% (inactive)"}
